According to paper PMC4552634, “A New Set of Chemical Starting Points with Plasmodium falciparum Transmission-Blocking Potential for Antimalarial Drug Discovery” (PLoS ONE, 2015):
About 3,200 (25%) of roughly 13,000 compounds showed an effect of 50% or more. This is one part of the list.

Tested on: P. falciparum stage V gametocytes
Set-up: BacTiter-Glo ATP luminescence viability of purified stage V gametocytes in 384-well plates, per cent inhibition versus DMSO
Conditions: 48 h, 5 µM; inhibitor

In order of rising “% Inhibition” value:
1. Cc1cccc(C)c1CNc1cccc(-c2nc(C)c(C)[nH]2)c1 [TCMDC-133434]  -88.3%
2. O=C(Nc1ccc(C(F)(F)F)cc1)c1cccc(S(=O)(=O)NC2CCN(CC3CCCCC3)C2)c1 (centres unmarked) [TCMDC-132485]  -55.81%
3. CC(C)=CCN1CCC(C(=O)Nc2ccc(-c3nc4ccccc4[nH]3)cc2)CC1 [TCMDC-124613]  -52.31%
4. Clc1cccc(C=NNc2ccnc3ccccc23)c1 [TCMDC-142057]  -48.21%
5. Cc1cc(N[C@@H](CC(C)C)C(=O)Nc2ccccc2)nc(NCc2ccccc2C)n1 [TCMDC-134912]  -40.4%
6. Cc1cccc(C)c1CNc1ccnc2ccccc12 [TCMDC-132169]  -38.56%
7. O=C(Nc1cccc(C(F)(F)F)c1)c1cccc(S(=O)(=O)NC2CCCN(CC3CCCCC3)C2)c1 (centres unmarked) [TCMDC-132769]  -38.48%
8. CSc1cccc(Nc2nc3ccc(S(=O)(=O)NCC(C)C)cc3n2C(C)C(C)C)c1 (centres unmarked) [TCMDC-136235]  -38.43%
9. Oc1cc2ccccc2cc1CNC1CCCCC1 [TCMDC-131977]  -28.97%
10. COc1cc(C(=O)N2CCOC(CCN3CCC(Cc4ccc(F)cc4)CC3)(c3ccc(Cl)c(Cl)c3)C2)cc(OC)c1OC (centres unmarked) [TCMDC-135568]  -27.28%
11. CS(=O)(=O)c1ccc2c(c1)CCN(CCC1CCC(NC(=O)c3cc4cccc(Br)c4[nH]3)CC1)CC2 (centres unmarked) [TCMDC-141425]  -26.4%
12. O=C(NCC1CN(Cc2ccc(N3CCCC3)o2)CCCO1)c1ccc2c(c1)OCO2 (centres unmarked) [TCMDC-134852]  -25.48%
13. O=C(Cc1cccc2ccccc12)NC1CCN(c2ccnc3cc(Cl)ccc23)C1 (centres unmarked) [TCMDC-133666]  -21.93%
14. Oc1c(Cl)cc(-c2ccccc2)cc1CNC1CCCCC1 [TCMDC-137170]  -21.36%
15. COC1CCC(C(=O)Nc2ccc(-c3cccc(-c4nc5c(C)cccc5[nH]4)c3)cc2)CC1 (centres unmarked) [TCMDC-136859]  -20.23%
16. CN1CCN(CC(=O)Nc2ccc(-c3ccc(-c4nc5ccccc5[nH]4)s3)cc2)CC1 [TCMDC-136971]  -13.63%
17. CC1CN(Cc2ccccc2)CCN1c1ccc(NC(=O)c2ccc(F)cc2)cc1 (centres unmarked) [TCMDC-135002]  -13.42%
18. O=C(Nc1ccc(-c2csc(-c3nc4ccccc4[nH]3)c2)cc1)Nc1ccsc1 [TCMDC-133207]  -12.45%
19. CC(=O)N1CCC(C(=O)Nc2ccc(-c3cccc(-c4nc5c(C)cccc5[nH]4)c3)cc2)CC1 [TCMDC-132167]  -9.717%
20. O=C(Nc1ccc(Cl)cc1)c1cccc(S(=O)(=O)NC2CCN(CC3CCCCC3)C2)c1 (centres unmarked) [TCMDC-132483]  -5.409%
21. O=C(CCN(Cc1ccco1)c1nc(-c2ccc(F)cc2)nc2ccccc12)NC1CC1 [TCMDC-124785]  -4.08%
22. Nc1ncc(-c2ccc(S(=O)(=O)Nc3ccc(C(=O)N[C@@H](CCC(=O)O)C(=O)O)cc3)cc2)c(=O)[nH]1 [TCMDC-137342]  -1.262%
23. CN1CCC(C(=O)Nc2ccc(-c3ccc(-c4nc5cc(C(F)(F)F)ccc5[nH]4)s3)cc2)CC1 [TCMDC-132183]  -1.127%
24. Cc1cccc2[nH]c(-c3cccc(-c4ccc(NC(=O)C5CCCO5)cc4)c3)nc12 (centres unmarked) [TCMDC-136969]  -0.7596%
25. CN1CCC(C(=O)Nc2cccc(-c3ccc(-c4nc5ccccc5[nH]4)cc3)c2)CC1 [TCMDC-132186]  -0.3438%
26. O=C(Nc1ccc(OC2CCN(Cc3ccsc3)C2)c(Cl)c1)c1ccsc1 (centres unmarked) [TCMDC-133947]  1.522%
27. FC(F)(F)c1ccc2nc(-c3ccc(-c4cccc(CN5CCN(c6ccncc6)CC5)c4)cc3)[nH]c2c1 [TCMDC-132916]  2.402%
28. CC(C)C[C@@H](/C=N/N1CC(=O)NC1=O)NC(=O)[C@H](CC(C)C)NC(=O)c1ccc(OCCN2CCOCC2)cc1 [TCMDC-136200]  6.414%
29. O=C(Nc1ccc(-c2cccc(-c3nc4ccccc4[nH]3)c2)cc1)Nc1ccsc1 [TCMDC-133220]  7.696%
30. O=C(Nc1ccc(C(F)(F)F)cc1)c1cccc(S(=O)(=O)NC2CCN(CC3CCCCC3)CC2)c1 [TCMDC-133671]  8.091%
31. CC[C@H]1CN2CC[C@@H]1C[C@H]2[C@H](O)c1cc[n+]([O-])c2ccc(OC)cc12 [TCMDC-142004]  8.307%
32. COc1ccc2nccc([C@@H](O)CN3CCC(NCc4cc5cccc(OCc6ccccc6)c5[nH]4)CC3)c2c1 [TCMDC-141117]  10.73%
33. COc1ccc2nccc([C@@H](O)CN3CCC(NCc4cc5ccccc5o4)CC3)c2c1 [TCMDC-140521]  12.09%
34. Clc1ccc(-c2cc(-c3csc(NCCN4CCOCC4)n3)on2)c(Cl)c1 [TCMDC-140322]  15.06%
35. Cc1ccc(NC(=O)N2CCC(n3c(-c4ccccc4)nc4cccnc43)CC2)cc1F [TCMDC-124742]  24.56%
36. Cc1cc(-c2nc3ccc(C(=O)NCc4ccccc4)cc3n2C2CCN(C(=O)c3ccc(-c4ccccc4)cc3)CC2)ccn1 [TCMDC-135884]  25.38%
37. CCCCCCCC/C=C\CCCCCCCC(=O)NCc1ccc(O)c(OC)c1 [TCMDC-124289]  45.72%
38. CN1CCC(C(=O)Nc2ccc(-c3ccc(-c4nc5ccccc5[nH]4)s3)cc2)CC1 [TCMDC-132179]  54.96%
39. CN1CCC(C(=O)Nc2ccc(-c3ccc(-c4nc5ccccc5[nH]4)cc3)cc2)CC1 [TCMDC-132187]  59.64%
40. O=C(Nc1ccc(Br)cc1)N1CCC(n2c(-c3ccccc3)nc3cccnc32)CC1 [TCMDC-124743]  60.37%
41. CCCNc1nc(NCc2c(C)cccc2C)nc(NC(C)(C)C)n1 [TCMDC-133383]  61.71%
42. Oc1ccccc1CNC1CCCCC1NCc1ccccc1O (centres unmarked) [TCMDC-138468]  62.18%
43. O=C(Nc1ccc(-c2ccc(-c3nc4ccccc4[nH]3)s2)cc1)Nc1ccsc1 [TCMDC-133219]  69.14%
44. O=C(Nc1ccc(Cl)cc1)c1cccc(S(=O)(=O)NC2CCN(CC3CCCCC3)CC2)c1 [TCMDC-132807]  80.59%
45. Cc1cccc2[nH]c(-c3ccc(-c4ccc(NC(=O)C5CCN(C)CC5)cc4)cc3)nc12 [TCMDC-132182]  81.12%
46. N#Cc1cccc(NC(=O)c2cccc(S(=O)(=O)NC3CCN(CC4CCCCC4)C3)c2)c1 (centres unmarked) [TCMDC-132508]  83.68%
47. Cc1cccc2[nH]c(-c3cccc(-c4ccc(NC(=O)C5CCN(C)CC5)cc4)c3)nc12 [TCMDC-132189]  100.5%
